Bioassay records deposited in PubChem BioAssay by The Scripps Research Institute Molecular Screening Center.
OPRM1-OPRD1 inv: inverse agonists of MOR-DOR heterodimerization, primary screen, cell-based, luminescence | Mu-type opioid receptor (Homo sapiens) + Delta-type opioid receptor (Homo sapiens), … | cell-based MOR-DOR heterodimer luminescence, inverse agonism | inhibition, % at 9.3 µM | actives 0.21% (n = 340,000) | AID 504357, 2011; in the data active = inhibition above about 22%, passing the limit was not always enough;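 also: 0% = cells with DMSO and 100% = wells without cells with DMSO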
HTR5A inv ctr: HTR5A inverse agonists in luminescence cell assay, primary screen, counter-screen for OPRM1-OPRD1 heterodimer inverse agonist project, full-deck HTS. 5-hydroxytryptamine receptor 5A (Homo sapiens), P47898. inhibition, % at 9.3 µM. actives 0.083% (n = 340,000). HTR5A cell line, inverse agonism. AID 504634, 2011; in the data active = inhibition mostly above about 23%, no sharp cut-off; inactive = mostly below about 18%;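 also: 0% = cells with DMSO and 100% = no-cell wells with DMSO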
OPRM1-OPRD1 ag: agonists of OPRM1-OPRD1 heterodimerization, primary screen, cell-based, luminescence | cells | activation, % at 9.3 µM | actives 0.3% (n = 340,000) | AID 504326, 2011; in the data active = activation above about 18%;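 also: 0% = vehicle-treated cells and 100% = reference agonist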
HTR5A ag ctr: HTR5A agonists in luminescence cell assay, primary screen, counter-screen for OPRM1-OPRD1 heterodimer agonist project, full-deck HTS; cell-based; 5-hydroxytryptamine receptor 5A (Homo sapiens), P47898; actives 0.61% (n = 340,000); activation, % at 9.3 µM; in the data active = activation mostly above about 9.5%, no sharp cut-off; inactive = mostly below about 7.6%;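 also: 0% = cells with vehicle only and 100% = reference agonist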
Active calls of the source: *; i = inactive. The list is not random: actives were taken first. Their share in the collection is about 1.1%.

SMILES | OPRM1-OPRD1 inv | HTR5A inv ctr | OPRM1-OPRD1 ag | HTR5A ag ctr
CC(/C=C/c1ccco1)=N\NC(=O)CNc1ccc2ccccc2c1 | -1 | -18 | 0 | 12*
CC(=O)Nc1nc2n(n1)C(c1ccccc1)C=C(c1ccccc1)N2 (stereo not drawn) | 17 | 32* | -3 | -12
CC(CC(=O)Nc1ccc(-c2ccno2)cc1)n1cccn1 (stereo not drawn) | 1 | 4 | 0 | 1
CCCN(CC(=O)Nc1ccccc1C)C(=O)COC(=O)c1cnc(C)cn1 | -4 | -28 | 1 | 10*
Cc1ccc(-n2[nH]c(C)c(C=Nc3ccc4[nH]c(=O)[nH]c4c3)c2=O)cc1C | -114 | -42 | 25* | 22*
Cc1nnc(-c2ccccc2)nc1N(C)C | 8 | 10 | -2 | 11*
CC(C)C[C@@H](CN1CCC[C@@H]1CN1C(=O)C(=O)NC[C@@H]1Cc1ccccc1)N1C[C@H](Cc2ccccc2)N(CC2CCCCCC2)C(=O)C1=O | 7 | -39 | -1 | 10*
COc1ccc(CNc2nc3nc(C)cc(C)n3n2)cc1OC | 13 | 0 | -3 | 4
CC(NC(=O)COC(=O)c1cn(-c2ccccc2)nc1-c1cccs1)c1ccccc1 (stereo not drawn) | -6 | -11 | 1 | 5
CNS(=O)(=O)c1c(C)cc(C)c(N(C)S(=O)(=O)c2ccccc2)c1C | 5 | 5 | -1 | 2
CN(CC(=O)NCc1ccco1)CC(=O)Nc1ccc(F)c(F)c1F | 13 | -43 | -2 | 11*
Cc1cccc(-c2noc(CCCC(=O)N3CCOCC3)n2)c1 | 13 | -2 | -2 | 9.8*
CC1CC(=O)C(C(C2=C(O)CC(C)CC2=O)c2ccccc2)=C(O)C1 (stereo not drawn) | -1 | -38 | 0 | 9.3*
Cc1cc(NC(=O)COc2ccccc2)n(-c2ccccc2)n1 | 10 | -1 | -2 | 6
COc1ccc(C2CC(=O)C(C3NCCc4ccccc43)=C(O)C2n2cncn2)cc1 (stereo not drawn) | -3 | -30 | 1 | 11*
CCCC(=O)NC1=C(C#N)C2(CCCC2)Cc2ccccc21 | 1 | -26 | 0 | 11*
COc1ccc(-n2nc3c(c2NC(=O)COc2ccccc2)CS(=O)C3)cc1 (stereo not drawn) | 10 | -19 | -2 | 4
Cc1ccc2cc(CN(Cc3ccc(F)cc3)Cc3nnnn3C3CCCC3)c(=O)[nH]c2c1 | -32 | 7 | 5 | -3
O=C(Oc1c(CN2CCOCC2)cc(Cl)c2cccnc12)c1cccs1 | -2 | 10 | 0 | -4
O=C(NCc1ccco1)c1noc2c1CCCCC2 | 1 | 3 | 0 | -2
CC(=O)c1cc(-c2ccc(F)cc2)n(CC(=O)NCc2cccs2)c1C | 16 | 15 | -4 | 0
O=C(/C=C/c1ccc(Cl)cc1)NCc1cccs1 | -6 | -49 | 1 | 13*
CN1C(C(=O)c2ccccc2)=C(N)c2ccccc2S1(=O)=O | 16 | 3 | -3 | -1
CCC(CC)C(=O)c1c[nH]c(C(=O)NCCc2ccccn2)c1 | -2 | -1 | 0 | 13*
Cc1ccc(C)c(C(=O)c2ccccc2NC(=O)c2ccccn2)c1 | -15 | -8 | 3 | 2
SMILES | OPRM1-OPRD1 inv | HTR5A inv ctr | OPRM1-OPRD1 ag | HTR5A ag ctr
O=C(Nc1ccc2c(c1)CCC2)c1cnc(Cl)c(Cl)c1 | -47 | -29 | 9 | 11*
Cc1ccc(C)c(NC(=S)NC(NC(=O)N(C)C)C(Cl)(Cl)Cl)c1 (stereo not drawn) | -11 | -8 | 2 | 3
Cc1ccc(C(=O)Sc2cccccc2=O)cc1 | 40* | 34* | -9 | -10
COc1ccc(Oc2ncc(CN3CCN(c4ccccc4)CC3)s2)cc1 | -47 | -38 | 8 | 10*
Cc1ccccc1OCc1nc(-c2ccc(NC(=O)c3ccco3)cc2)no1 | -7 | -16 | 2 | 10
Cc1cc(-c2nn(-c3ccccc3F)cc2CN2CCC(C(N)=O)CC2)c(C)s1 | 3 | 4 | -1 | -1
O=C(NNC(=O)c1ccccc1[N+](=O)[O-])c1cccs1 | 15 | -8 | -3 | 3
O=c1oc(-c2cccs2)nc2ccccc12 | 1 | 4 | 0 | 14*
O=C(COC(=O)Cc1ccccc1F)NC(=O)NC1CCCC1 | 13 | -15 | -3 | 12*
CNC(=S)N1CCn2cccc2C1c1ccc(F)cc1 (stereo not drawn) | -1 | -20 | 0 | 8.0*
Cn1c(=O)n(C)c2cc(NC(=O)CCl)ccc21 | 8 | -1 | -1 | -2
O=C(COC(=O)c1cccnc1)Nc1ccccc1 | 12 | -8 | -3 | 3
O=C(CSc1nnc(-c2ccc(Cl)cc2)n1-c1ccc(Cl)cc1)N/N=C/c1ccco1 | -33 | -5 | 7 | 1
